# Assay results: the supplement of paper PMC10849652
# Of roughly 8,800 targets only a part is listed; those with a hit were picked by preference. About 0.5% of all pairs of compound and target were hits. Unmarked numbers belong to inactive results.
# What was measured:
# Test in all cases: log2 fold change, soluble protein after heating vs DMSO (PISA); higher = thermal stabilisation; K562 lysate, 10 uM; active = over 0.2 and 3.5 SD of the protein, either way, in both replicates (recomputed)
# [1] = compound: C#Cc1cccc(Nc2ncnc3cc(OCCOC)c(OCCOC)cc23)c1 [erlotinib]
# In short: (§1)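 Pellets of K562 cells were dounce-homogenised in PBS pH 7.4 with 1 mM MgCl2, and the crude extract was held at 1 mg/mL protein for a 30 min treatment with 10 μM compound. Aliquots were heated for 3 min over 48°C-58°C and pooled before NP-40 was added to 0.5% at 4°C. The supernatant from 21,000xg for 90 min was quantified by TMTpro 16plex LC-MS/MS with channel sums equalised. Values are reported from duplicates as log-two fold change in thermal stability relative to solvent controls.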
# [2] = compound: C/C(=N\NC(=O)C1=CC(=CC=C1)S(=O)(=O)N2CCOCC2)/C3=C(C=CC(=C3)Cl)O
# In short: as §1
# [3] = compound: C1=CC(=CC=C1C2=NC3=C(N2)C=C(C=C3)C(=O)N)OC4=CC=C(C=C4)Cl
# In short: as §1
# [4] = compound: C1=CC2=C(C=CC(=C2)/C=C\3/C(=O)NC(=NCC4=CC=CS4)S3)N=C1
# In short: as §1
# [5] = compound: C1=CC2=NC=CN=C2C=C1/C=C/3\C(=O)NC(=O)S3
# In short: as §1
# [6] = compound: C1=CC=C(C=C1)C2=NC(=C(N2)C3=CC=NC=C3)C4=CC(=C(C=C4)Cl)O
# In short: as §1
# [7] = compound: C1=CC=C2C(=C1)C3=NNC4=CC=CC(=C43)C2=O
# In short: as §1
# [8] = compound: C1CCN(C1)C(=O)NC2=CC=CC(=C2)NC3=NC=C(C(=N3)NCCC4=CN=CN4)Br
# In short: as §1
# [9] = compound: C1CN(CCC1(CC2=CC=C(C=C2)Cl)N)C3=NC=NC4=C3C=CN4
# In short: as §1
# [10] = compound: C1COCCN1CCN2C3=CC=CC=C3N=C2NC(=O)C4=CC(=CC=C4)[N+](=O)[O-] [IRAK-1-4 Inhibitor I]
# In short: as §1
# [11] = compound: C=CC(=O)N1CCC[C@@H](n2nc(-c3ccc(Oc4ccccc4)cc3)c3c(N)ncnc32)C1 [ibrutinib]
# In short: as §1
# [12] = compound: CC(=O)c1cnc2ccc(-c3cc(Cl)c(O)c(Cl)c3)nc2c1N[C@H]1CC[C@H](CN(C)C)CC1
# In short: as §1
# [13] = compound: CC(C)(C)Cn1c(N)nc2ccc(-c3[nH]c(C(C)(C)C)nc3-c3ccc(F)cc3)nc21 [ralimetinib]
# In short: as §1
# [14] = compound: CC(C)(O)CC(=O)NCCn1ccc2ncnc(Nc3ccc(Oc4cccc(C(F)(F)F)c4)c(Cl)c3)c21
# In short: as §1
# [15] = compound: CC(C)C1=C2N=C(C=C(N2N=C1)NCC3=CC=CC=C3)NCCCCCCN
# In short: as §1
# [16] = compound: CC1=C(C(CC(=O)N1)C2=CC=C(C=C2)C(F)(F)F)C(=O)NC3=C(C=C4C(=C3)C=NN4)F
# In short: as §1
# [17] = compound: CC1=C(C2=C(C=C1)C(=O)C3=CC=CC=C3N2CCCN)C
# In short: as §1
# [18] = compound: CC1=C(C=C(C=C1)NC(=O)C2=CC(=CC=C2)N(C)C)NC(=O)C3=CC=C(C=C3)O
# In short: as §1
# [19] = compound: CC1=CC=C(C=C1)SC2=C3C=C(SC3=CN=C2)C(=O)N
# In short: as §1
# [20] = compound: CC1=C(C=C(C=C1)NC(=O)C2=CC(=CC=C2)C(C)(C)C#N)NC3=CC4=C(C=C3)N=CN(C4=O)C
# In short: as §1
# Chain of UniProt P78364 (P78364 whole entry, looked up): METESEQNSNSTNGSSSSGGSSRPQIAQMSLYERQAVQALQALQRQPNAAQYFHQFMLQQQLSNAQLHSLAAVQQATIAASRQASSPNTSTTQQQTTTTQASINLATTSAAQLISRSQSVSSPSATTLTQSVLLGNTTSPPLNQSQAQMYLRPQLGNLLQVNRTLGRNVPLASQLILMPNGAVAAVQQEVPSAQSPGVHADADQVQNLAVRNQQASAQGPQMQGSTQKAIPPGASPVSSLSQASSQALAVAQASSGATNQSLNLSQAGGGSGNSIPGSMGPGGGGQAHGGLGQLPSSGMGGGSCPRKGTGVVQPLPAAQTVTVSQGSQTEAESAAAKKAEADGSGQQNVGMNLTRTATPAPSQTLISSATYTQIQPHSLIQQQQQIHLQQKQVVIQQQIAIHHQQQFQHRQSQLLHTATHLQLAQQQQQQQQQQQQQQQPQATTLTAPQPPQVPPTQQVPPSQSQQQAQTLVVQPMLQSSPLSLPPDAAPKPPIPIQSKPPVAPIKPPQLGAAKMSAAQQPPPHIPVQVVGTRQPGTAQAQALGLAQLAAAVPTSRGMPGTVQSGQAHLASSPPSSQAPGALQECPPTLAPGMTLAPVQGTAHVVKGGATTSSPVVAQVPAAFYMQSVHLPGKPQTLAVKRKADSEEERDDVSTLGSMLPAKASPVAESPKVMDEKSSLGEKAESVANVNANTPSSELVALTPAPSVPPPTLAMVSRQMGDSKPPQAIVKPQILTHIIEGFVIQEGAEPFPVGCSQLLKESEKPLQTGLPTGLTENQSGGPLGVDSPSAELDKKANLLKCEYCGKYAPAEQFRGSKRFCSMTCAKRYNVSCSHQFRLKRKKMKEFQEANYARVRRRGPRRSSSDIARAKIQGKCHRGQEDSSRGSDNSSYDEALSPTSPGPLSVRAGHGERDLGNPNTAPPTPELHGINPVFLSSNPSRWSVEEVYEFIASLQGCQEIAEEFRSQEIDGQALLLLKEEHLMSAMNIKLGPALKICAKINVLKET
# Chain of UniProt Q9ULR3 (Q9ULR3 whole entry, looked up): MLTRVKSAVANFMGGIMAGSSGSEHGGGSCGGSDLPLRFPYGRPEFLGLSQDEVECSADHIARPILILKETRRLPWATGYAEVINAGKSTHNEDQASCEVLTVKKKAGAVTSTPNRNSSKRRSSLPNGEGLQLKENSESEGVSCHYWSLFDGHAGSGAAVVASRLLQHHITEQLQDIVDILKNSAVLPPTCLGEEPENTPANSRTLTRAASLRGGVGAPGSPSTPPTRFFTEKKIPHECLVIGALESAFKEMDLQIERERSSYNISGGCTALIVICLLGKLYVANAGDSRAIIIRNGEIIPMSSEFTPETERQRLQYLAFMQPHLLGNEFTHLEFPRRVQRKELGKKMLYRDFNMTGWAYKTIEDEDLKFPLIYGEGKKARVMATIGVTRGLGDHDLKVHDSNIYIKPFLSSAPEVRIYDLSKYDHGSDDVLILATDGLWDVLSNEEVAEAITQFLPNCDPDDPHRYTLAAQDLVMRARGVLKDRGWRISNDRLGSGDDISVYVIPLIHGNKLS
# Chain of UniProt Q969Q6 (Q969Q6 whole entry, looked up): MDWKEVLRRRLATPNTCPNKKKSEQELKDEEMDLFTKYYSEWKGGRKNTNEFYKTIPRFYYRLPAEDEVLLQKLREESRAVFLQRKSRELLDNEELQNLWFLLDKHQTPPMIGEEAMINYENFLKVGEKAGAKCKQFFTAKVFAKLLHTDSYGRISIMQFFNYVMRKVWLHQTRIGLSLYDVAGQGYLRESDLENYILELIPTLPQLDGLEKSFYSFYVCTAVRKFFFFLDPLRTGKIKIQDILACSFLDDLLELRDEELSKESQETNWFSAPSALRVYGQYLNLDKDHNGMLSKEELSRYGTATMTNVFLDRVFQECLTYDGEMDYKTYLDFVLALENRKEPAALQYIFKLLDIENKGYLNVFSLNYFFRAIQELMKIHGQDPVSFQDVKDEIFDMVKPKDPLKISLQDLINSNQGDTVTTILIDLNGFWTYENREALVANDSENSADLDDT
# Chain of UniProt Q9BTU6 (Q9BTU6 whole entry, looked up): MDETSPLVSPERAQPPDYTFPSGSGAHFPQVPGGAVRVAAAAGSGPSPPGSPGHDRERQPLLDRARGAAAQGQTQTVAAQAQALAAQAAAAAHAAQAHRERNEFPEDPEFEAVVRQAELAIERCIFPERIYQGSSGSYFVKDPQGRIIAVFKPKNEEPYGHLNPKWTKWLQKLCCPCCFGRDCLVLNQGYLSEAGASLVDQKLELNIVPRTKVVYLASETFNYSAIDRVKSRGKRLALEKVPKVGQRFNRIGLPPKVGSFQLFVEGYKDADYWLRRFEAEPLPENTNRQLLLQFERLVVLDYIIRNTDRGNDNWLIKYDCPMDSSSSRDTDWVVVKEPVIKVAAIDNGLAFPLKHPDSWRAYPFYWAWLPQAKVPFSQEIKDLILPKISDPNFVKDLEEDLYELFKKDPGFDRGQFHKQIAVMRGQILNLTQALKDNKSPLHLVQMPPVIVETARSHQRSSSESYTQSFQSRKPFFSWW
# Chain of UniProt P41247 (P41247 whole entry, looked up): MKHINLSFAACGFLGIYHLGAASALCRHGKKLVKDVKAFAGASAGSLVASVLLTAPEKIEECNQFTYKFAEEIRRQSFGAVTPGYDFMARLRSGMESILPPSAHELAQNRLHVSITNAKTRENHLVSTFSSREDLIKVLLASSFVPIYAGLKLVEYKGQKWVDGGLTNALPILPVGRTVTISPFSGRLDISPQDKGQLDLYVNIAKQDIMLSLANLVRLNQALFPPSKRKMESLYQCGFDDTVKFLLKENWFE
# Chain of UniProt P11309 (P11309 whole entry, looked up): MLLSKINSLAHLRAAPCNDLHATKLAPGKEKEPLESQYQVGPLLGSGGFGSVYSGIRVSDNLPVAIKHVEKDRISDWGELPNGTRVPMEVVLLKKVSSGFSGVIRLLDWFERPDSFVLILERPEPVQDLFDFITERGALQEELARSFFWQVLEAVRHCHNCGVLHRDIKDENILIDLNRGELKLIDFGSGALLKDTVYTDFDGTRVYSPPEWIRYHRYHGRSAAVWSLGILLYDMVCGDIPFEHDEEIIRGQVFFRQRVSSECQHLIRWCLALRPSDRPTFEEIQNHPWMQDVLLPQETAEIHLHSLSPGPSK
# Chain of UniProt O75928 (O75928 whole entry, looked up): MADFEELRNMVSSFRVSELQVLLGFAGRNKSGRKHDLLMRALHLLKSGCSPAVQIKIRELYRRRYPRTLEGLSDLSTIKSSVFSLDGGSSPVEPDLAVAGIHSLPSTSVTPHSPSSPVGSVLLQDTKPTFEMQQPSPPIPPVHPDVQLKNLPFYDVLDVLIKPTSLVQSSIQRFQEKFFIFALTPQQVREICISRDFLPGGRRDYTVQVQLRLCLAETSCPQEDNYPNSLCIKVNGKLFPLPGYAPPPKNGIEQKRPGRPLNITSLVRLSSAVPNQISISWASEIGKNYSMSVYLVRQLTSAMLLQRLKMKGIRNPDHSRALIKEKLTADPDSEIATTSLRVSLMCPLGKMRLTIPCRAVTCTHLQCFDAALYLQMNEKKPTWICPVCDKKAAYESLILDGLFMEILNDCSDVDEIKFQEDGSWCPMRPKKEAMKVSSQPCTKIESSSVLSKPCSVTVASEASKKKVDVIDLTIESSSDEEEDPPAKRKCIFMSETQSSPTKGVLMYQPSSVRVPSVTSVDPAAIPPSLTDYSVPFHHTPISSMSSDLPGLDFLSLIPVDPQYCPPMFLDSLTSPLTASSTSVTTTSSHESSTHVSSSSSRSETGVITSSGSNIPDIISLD
# Chain of UniProt A8CG34 (A8CG34 whole entry, looked up): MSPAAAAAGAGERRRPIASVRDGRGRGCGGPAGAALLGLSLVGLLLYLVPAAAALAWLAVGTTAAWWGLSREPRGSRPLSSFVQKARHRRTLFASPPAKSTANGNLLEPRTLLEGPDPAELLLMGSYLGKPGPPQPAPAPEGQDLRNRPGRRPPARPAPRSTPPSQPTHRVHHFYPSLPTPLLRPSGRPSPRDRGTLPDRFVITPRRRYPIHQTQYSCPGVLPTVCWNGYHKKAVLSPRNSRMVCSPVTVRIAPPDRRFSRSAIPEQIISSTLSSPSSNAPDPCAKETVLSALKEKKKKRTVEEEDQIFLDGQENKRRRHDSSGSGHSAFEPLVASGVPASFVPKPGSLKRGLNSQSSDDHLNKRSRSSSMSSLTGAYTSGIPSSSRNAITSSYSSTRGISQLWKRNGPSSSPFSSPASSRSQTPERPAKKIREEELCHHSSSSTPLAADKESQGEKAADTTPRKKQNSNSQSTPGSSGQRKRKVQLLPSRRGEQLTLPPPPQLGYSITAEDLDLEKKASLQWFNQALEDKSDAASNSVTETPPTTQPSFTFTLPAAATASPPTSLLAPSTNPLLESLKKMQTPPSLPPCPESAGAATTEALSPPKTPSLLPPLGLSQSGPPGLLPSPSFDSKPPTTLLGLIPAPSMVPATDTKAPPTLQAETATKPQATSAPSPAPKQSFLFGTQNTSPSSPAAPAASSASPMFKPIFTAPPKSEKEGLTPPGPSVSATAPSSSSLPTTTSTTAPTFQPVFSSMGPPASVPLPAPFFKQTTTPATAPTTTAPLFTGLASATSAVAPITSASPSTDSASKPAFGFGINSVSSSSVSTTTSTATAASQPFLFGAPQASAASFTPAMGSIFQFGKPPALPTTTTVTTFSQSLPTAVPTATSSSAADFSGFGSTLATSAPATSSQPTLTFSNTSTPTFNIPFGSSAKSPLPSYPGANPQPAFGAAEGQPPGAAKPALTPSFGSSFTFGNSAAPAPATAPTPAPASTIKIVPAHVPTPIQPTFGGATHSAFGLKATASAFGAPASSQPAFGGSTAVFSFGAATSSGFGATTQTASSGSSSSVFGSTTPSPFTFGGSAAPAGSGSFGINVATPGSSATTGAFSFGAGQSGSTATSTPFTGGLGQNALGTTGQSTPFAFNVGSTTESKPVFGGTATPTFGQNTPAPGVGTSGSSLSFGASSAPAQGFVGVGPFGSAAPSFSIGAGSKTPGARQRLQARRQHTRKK
# Chain of UniProt Q16378 (Q16378 whole entry, looked up): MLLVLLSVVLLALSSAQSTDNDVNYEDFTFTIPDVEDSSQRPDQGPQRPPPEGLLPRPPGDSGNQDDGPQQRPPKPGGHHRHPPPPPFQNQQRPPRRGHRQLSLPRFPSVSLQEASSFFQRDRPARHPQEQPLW
Target,log2 fold change [1],log2 fold change [2],log2 fold change [3],log2 fold change [4],log2 fold change [5],log2 fold change [6],log2 fold change [7],log2 fold change [8],log2 fold change [9],log2 fold change [10],log2 fold change [11],log2 fold change [12],log2 fold change [13],log2 fold change [14],log2 fold change [15],log2 fold change [16],log2 fold change [17],log2 fold change [18],log2 fold change [19],log2 fold change [20]
PPP2R3C (UniProt Q969Q6),-0.061,-0.009,-0.126,-0.025,-0.019,0.033,-0.032,-0.023,-0.035,-0.018,0.108,0.089,0.109,0.036,-0.088,0.021,-0.02,0.048,0.196,–
PDCD6IP (UniProt Q8WUM4),-0.016,0.021,-0.036,0,0.108,0.03,0.013,0.07,0.012,-0.094,-0.056,0.042,-0.066,-0.004,0.078,0.009,0.004,0.02,-0.03,-0.037
PRPH isoform 2 (UniProt P41219),-0.007,0.042,-0.025,-0.032,0.066,-0.001,-0.114,0.072,-0.005,-0.011,-0.099,0.054,0.009,0.067,0.074,0.002,0.007,0.023,-0.011,-0.064
PPM1H (UniProt Q9ULR3),-0.048,-0.045,0.25 (active),0.021,-0.049,0.009,0.011,-0.039,0.101,0.037,0.058,-0.032,-0.008,-0.035,0.019,–,-0.028,-0.007,0.02,0.048
PI4K2A (UniProt Q9BTU6),-0.013,-0.005,-0.041,0.021,-0.003,0.02,0.063,0.002,0.058,0.003,-0.017,0.044,0.002,-0.037,-0.006,-0.028,0.028,0,-0.009,-0.06
PUF60 isoform 2 (UniProt Q9UHX1),0.102,-0.094,0.083,-0.019,-0.064,-0.088,-0.005,-0.045,0.033,-0.011,0.153,-0.049,0.045,0.004,-0.174,-0.021,–,-0.036,0.013,0.032
PHC1 (UniProt P78364),–,0.032,–,-0.004,-0.075,–,-0.051,0.021,-0.01,–,0.027,–,–,–,–,0.044,-0.117,–,–,0.443 (active)
"PHGDH, A0A286YFE1",–,–,–,–,-0.166,–,–,–,–,–,0.032,0.084,–,–,–,–,-0.458,–,0.107,–
PEX2 (UniProt P28328),0.106,-0.731 (active),0.068,0.048,-0.128,0.082,-0.119,–,–,-0.04,0.017,-0.114,0.021,-0.098,0.023,0.14,-0.07,0.065,0.035,-0.002
PIM1 isoform 2 (UniProt P11309),0.118,-0.106,-0.164,0.028,0.238,0.123,-0.034,-0.077,0.02,-0.076,-0.138,–,0.042,0.122,-0.038,-0.014,0.054,0.054,–,0.01
PCBP2 (UniProt F8W0G4),-0.117,-0.36,-0.007,-0.102,0.022,0.005,-0.236,-0.241,0.079,0.093,-0.27,–,-0.061,-0.282,-0.175,-0.045,-0.083,0.049,–,–
PFN1 (UniProt I3L3D5),–,–,–,–,0.054,0.045,–,0.009,0.03,0.005,-0.045,-0.053,0.045,-0.033,–,-0.013,–,0,0.031,–
PRR4 (UniProt Q16378),-0.097,1.59,-0.193,-0.167,–,-0.11,-0.484,-0.127,1.09,-0.048,–,-0.009,-0.188,0.305,1.86,1.73,–,0.1,-0.23,–
PICALM (UniProt H0YCY1),-0.09,–,0.108,–,–,–,–,–,–,–,–,–,–,–,-0.155,–,–,–,–,–
PDE4DIP (UniProt E9PS60),0.026,-0.056,-0.13,0.044,–,–,0.039,0.114,0.063,–,–,–,–,–,0.037,-0.113,0.076,–,–,0.234
POM121C (UniProt A8CG34),0.001,–,0.027,–,0.032,-0.064,–,–,–,-0.069,-0.167,0.008,-0.127,0.016,0.028,–,–,-0.028,0.034,–
PIAS2 (UniProt O75928),0.043,-0.277,0.035,0,–,0.019,0.039,0.037,-0.002,0.053,–,–,0.019,0.006,-0.017,0.039,0.052,-0.002,–,-0.001
PPP2CA (UniProt E7ESG8),–,–,–,–,–,–,–,–,–,–,–,–,–,–,–,0.239,–,–,–,–
PHOSPHO2 (UniProt C9JD35),–,–,–,–,–,–,–,0.069,-0.21,–,–,–,–,–,–,–,–,–,–,0.09
PNPLA4 (UniProt P41247),–,0.064,–,0.1,–,0.051,0.1,0.086,0.09,-0.001,–,–,0.14,-0.099,–,–,-0.116,0.046,–,-0.052
